Test results: ChEMBL document CHEMBL1157539, “Thousands of chemical starting points for antimalarial lead identification” (Nature, 2010)

Columns and labels:
Assay type in all cases: functional
Plasmodium falciparum [1] = experiment: GSK_TCMDC: Inhibition of Plasmodium falciparum 3D7 in whole red blood cells, using parasite LDH activity as an index of growth. Test compounds present at 2uM
Plasmodium falciparum [2] = experiment: GSK_TCMDC: Inhibition of Plasmodium falciparum Dd2 in whole red blood cells, using parasite LDH activity as an index of growth. Test compounds present at 2uM
HepG2 = experiment: GSK_TCMDC: Percent inhibition of human HepG2 cell line. Test compounds present at 10uM.

Row | Compound | Inhibition (Plasmodium falciparum [1]) [%] | Inhibition (Plasmodium falciparum [2]) [%] | Inhibition (HepG2) [%]
1 | Cc1nc(Nc2cc(Cl)ccc2O)nc(Nc2cc(Cl)ccc2O)c1[N+](=O)[O-] | 98 | 83 | 0
2 | Cc1cccc2nc(-c3cccc(-c4cccc(NC(=O)Nc5ccc(Cl)cc5)c4)c3)[nH]c12 | 100 | 94 | 23
3 | CCCN1CCN(c2cc(NCC)c3c4c(onc24)-c2ccccc2C3=O)CC1 | 96 | 11 | 4
4 | COc1ccccc1-c1sccc1C(=O)NC1(c2cc(Cl)cc(Cl)c2)CCCC1 | 88 | 95 | 0
5 | COc1cc(C=NNc2ccnc3cc(Cl)ccc23)ccc1O | 100 | 100 | 15
6 | CC(C)(C)c1nn(-c2ccccc2)c2[nH]c(=O)c(CNC3CCCCC3)cc12 | 83 | 76 | 6
7 | CC(C)c1ccc2c(c1)c(SC(C)(C)C)c(CC(C)(C)C#N)n2Cc1ccc(Cl)cc1 | 96 | 95 | 0
8 | CCCCn1c(Sc2ccc(C#N)c([N+](=O)[O-])c2)nnc1-c1cccc(Cl)c1 | 96 | 87 | 30
9 | CCCC(C)NC(=O)C(N)Cc1cccc(I)c1.O=C(O)C(F)(F)F (centres undefined) | 95 | 65 | 11
10 | COc1cc2nc(N3CCC(c4ccccc4)CC3)nc(NCc3ccc(=O)[nH]c3)c2cc1OC | 100 | 58 | 12
11 | O=C(CC(c1ccccc1)c1ccccc1O)N1CCOCC1 (centres undefined) | 84 | 5 | 30
12 | CN(c1ccc(NC(=O)c2ccc(F)cc2)cc1)C1CCN(Cc2cccc(F)c2)C1.O=C(O)C(F)(F)F (centres undefined) | 81 | 74 | 3
13 | COc1ccc2nccc([C@@H](O)CN3CCC(NCc4ccc5scnc5c4)CC3)c2c1.O=C(O)C(=O)O | 100 | 93 | 17
14 | O=C(NCC1CCN(Cc2ccc(F)cc2)C1)c1cc(-c2cccc(C(F)(F)F)c2)cs1.O=C(O)C(F)(F)F (centres undefined) | 93 | 18 | 38
15 | CN1CCN(c2ccnc3cc4c(cc23)N(Cc2ccccc2)CC4)CC1 | 94 | 27 | 0
16 | O=C(NCC1CCN(CC2CCCCC2)C1)c1cc(-c2cccc(C(F)(F)F)c2)cs1.O=C(O)C(F)(F)F (centres undefined) | 96 | 21 | 47
17 | CN1CCCC1CNS(=O)(=O)c1ccc(C(=O)NCC2CC2)cc1.O=C(O)C(F)(F)F (centres undefined) | 91 | 0 | 17
18 | O=C(NC1CC1c1ccccc1)N(CCCn1ccnc1)Cc1csc(-c2ccc(CNCc3ccccc3)cc2)n1.O=C(O)C(F)(F)F (centres undefined) | 96 | 20 | 6
19 | Cl.Clc1ccc(CCNCCCCCCNCCc2ccc3c(c2)OCO3)cc1 | 91 | 11 | 23
20 | COc1ccc(CN2CCCN(Cc3cccc(NC(=O)c4ccc(-c5ccccc5)cc4)c3)CC2)cc1.O=C(O)C(F)(F)F | 94 | 24 | 37

Row | Compound | Inhibition (Plasmodium falciparum [1]) [%] | Inhibition (Plasmodium falciparum [2]) [%] | Inhibition (HepG2) [%]
21 | O=C(/C=C/c1ccc(Cl)c(Cl)c1)NCCCCCN1CCCN(C(=S)Nc2cccc(Cl)c2)CC1 | 93 | 7 | 19
22 | CCOc1ccc(-c2nonc2NC(=O)c2ccccc2OC)cc1OCC | 100 | 99 | 24
23 | CC(C)C(C(=O)Nc1ccc(S(=O)(=O)N(C)C)cc1)c1ccc(Cl)cc1 (centres undefined) | 100 | 98 | 27
24 | CCN(CC)CCCC(C)Nc1c(-c2ccc(OC)cc2)cnc2ccccc12 (centres undefined) | 93 | 38 | 3
25 | C[C@H](Nc1nc(C(Oc2ccccc2)c2ccccc2)nc2[nH]ncc12)c1ccccc1 (some centres undefined) | 100 | 56 | 15
26 | COc1ccccc1C1CN(Cc2coc3ccccc3c2=O)Cc2ccccc2O1 (centres undefined) | 87 | 61 | 4
27 | COc1c(C2CCN(CCN3CCC(CNC(=O)c4ccc(-c5ccc(C#N)cc5)cc4)CC3)CC2)ccc2c1CCCC2 | 100 | 100 | 96
28 | O=C(NC1CCN(Cc2ccc(Cl)cc2)CC1)c1cn(-c2ccccc2)nc1-c1cccnc1 | 93 | 9 | 13
29 | CCN(Cc1ccc(-c2ccc(C(F)(F)F)cc2)cc1)C(=O)Cn1c(SCc2cccc(F)c2F)cc(=O)c2cc(CN3CCCCC3)ccc21.Cl | 100 | 50 | 95
30 | COc1ccc(CNCc2ccc(-c3ccc(-c4nc5cc(C(F)(F)F)ccc5[nH]4)s3)cc2)cc1.O=C(O)C(F)(F)F | 100 | 98 | 38
31 | COc1cccc(O)c1CN1CCC2(CCCN(Cc3ccc(F)cc3)C2)C1 (centres undefined) | 98 | 72 | 21
32 | COc1ccccc1-n1c(SCC(=O)Nc2ccccc2F)nc2cccnc21 | 96 | 88 | 0
33 | COc1ccc(Cn2c(Nc3cccc(C(F)(F)F)c3)nc3cc(C(=O)NCCCN(C)C)ccc32)cc1Cl | 90 | 3 | 15
34 | CCCC(CNCc1cccc(I)c1)CNc1cc(=O)c2ccccc2[nH]1 (centres undefined) | 100 | 96 | 0
35 | CCOC(=O)C1=C(C)NC2=C(C(=O)C(C(=O)OC)C(C)C2)C1c1cc(Br)c(OCC)c(OC)c1 (centres undefined) | 100 | 99 | 8
36 | COc1ccc(CCN(C)CCCOc2ccc(NC(=O)c3cccc4c(=O)c5ccccc5[nH]c34)cc2)cc1OC | 94 | 45 | 80
37 | O=C(NCCc1ccccc1)N(Cc1cccc(-c2ccc(CNCc3ccc4c(c3)OCO4)cc2)c1)C1CCN(Cc2ccccc2)CC1.O=C(O)C(F)(F)F | 94 | 70 | 11
38 | CC(C)(C)OC(=O)NCCc1cccc(-c2c[nH]c3ncc(-c4cccc(NS(C)(=O)=O)c4)cc23)c1 | 97 | 71 | 16
39 | CC(=O)N/N=C/[C@H](CCc1ccccc1)NC(=O)[C@H](CC(C)C)NC(=O)c1ccc(OCCN2CCOCC2)cc1 | 96 | 87 | 4
40 | CN1CCN(c2ccc(Nc3nc(N)c4ccn(C5CCC5)c4n3)cc2)CC1.O=C(O)C(F)(F)F | 93 | 47 | 0

Row | Compound | Inhibition (Plasmodium falciparum [1]) [%] | Inhibition (Plasmodium falciparum [2]) [%] | Inhibition (HepG2) [%]
41 | O=C(NCCc1ccccc1)[C@H](Cc1ccccc1)Nc1ccnc(NCC2CCCCC2)n1.O=C(O)C(F)(F)F | 86 | 53 | 11
42 | CC(NCCc1cccc(Cl)c1)C(O)c1ccc(OCCCCCCOc2ccc(C(O)C(C)NCCc3cccc(Cl)c3)cc2)cc1 (centres undefined) | 100 | 100 | 96
43 | C=CCc1cc(Cc2cnc(N)nc2N)cc(CCC)c1O | 90 | 2 | 54
44 | O=C1COC2(CN1CC1CCN(Cc3ccc(O)c(Cl)c3)C1)c1ccccc1-c1ccccc12.O=CO (centres undefined) | 93 | 50 | 6
45 | CC(C)(C)c1ccc(C(=O)Nc2ccc(NC(=O)c3ccc([N+](=O)[O-])o3)cc2)cc1 | 81 | 4 | 0
46 | O=C(Nc1ccc(OC2CCN(Cc3ccsc3)CC2)c(Cl)c1)c1ccc(F)cc1.O=C(O)C(F)(F)F | 98 | 83 | 31
47 | CC(Cc1ccc(C(=O)Nc2ccc(CC(C)NCCc3cccc(Cl)c3)cc2)cc1)NCCc1ccc(C(F)(F)F)cc1 (centres undefined) | 100 | 88 | 98
48 | CCCCCCCN1CC[C@@H](CCCc2ccnc3ccc(OC)cc23)[C@@H](CNC)C1.O=C(O)C(=O)O | 100 | 95 | 25
49 | Cl.O=c1cc(NCCCNCc2cc3c(Cl)cc(Cl)cc3[nH]2)[nH]c2ccccc12 | 100 | 0 | 0
50 | CC(C)(C)c1ccc(CN2CCCCC(NC(=O)c3cc(-c4ccccc4Cl)cs3)C2)cc1.O=C(O)C(F)(F)F (centres undefined) | 100 | 98 | 3
51 | Cc1cc(Nc2ccc(Cl)c(Cl)c2)n2nc(C)nc2n1 | 97 | 97 | 6
52 | Cl.O=c1cc(NCCCNC2CCOc3c(I)cc(Cl)cc32)[nH]c2ccccc12 (centres undefined) | 96 | 48 | 0
53 | FC(F)(F)c1cnc(Sc2nnc(-c3ccco3)o2)c(Cl)c1 | 98 | 97 | 0
54 | Cl.N#Cc1ccc2c(c1)CN(CCCCNC(=O)c1ccc(-c3ccccc3)cc1)CC2 | 96 | 10 | 0
55 | COc1ccc2nc3cc(Cl)ccc3c(Nc3ccc(C(=O)O)cc3)c2c1.Cl | 94 | 95 | 0
56 | CN1CCC(NCc2cccc(-c3cccc(-c4nc5cc(C(F)(F)F)ccc5[nH]4)c3)c2)CC1.O=C(O)C(F)(F)F | 100 | 100 | 35
57 | O=C(O)C(F)(F)F.Oc1ccc(CC2CCCN(c3nc(NCCCOc4ccccc4-c4ccccc4)nc(N4CCNCC4)n3)C2)cc1 (centres undefined) | 95 | 77 | 56
58 | CN(C)c1cccc(-c2cnc3ccc(NCc4cccc(Cl)c4)nn23)c1 | 99 | 98 | 11
